{"source": "PubChem BioAssay (NCI)", "note": "“And” between values parts separate entries of the source, which are not always exact repeats. Identical values can stand only once. Compounds without any hit were thinned out: in the full panel of roughly 83,000, 20% have a hit.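 Percent growth is the endpoint: 0 to 100 indicates growth inhibition (40 means 60% inhibition), 0 means no net growth, and negative values indicate cell death.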 The source made the active and inactive calls. How the source made its calls: active means growth percent below 10; inactive means the rest.", "data": [{"test_system": "MDA-MB-468 breast", "experiment": "NCI-60 one-dose screen, 48 h (100 = growth as untreated, 0 = no growth, -100 = all killed)", "settings": "10 µM unless noted", "values": [{"smiles": "O=c1[nH]c(-c2cccc(F)c2)cc2cc(F)ccc12", "growth": "33.2% (inactive)"}, {"smiles": "COc1ccc(C(=O)/C=C/c2ccc(Oc3nc(NCCO)nc(N4CCOCC4)n3)c(OC)c2)cc1", "growth": "63.4% (inactive)"}, {"smiles": "CN1CCCN(CCNc2nccc(-c3c(-c4cccc(O)c4)nc4sccn34)n2)S1(=O)=O", "growth": "68.9% (inactive)"}, {"smiles": "CCCCNC(=O)c1ccccc1C", "growth": "82.3% (inactive)"}, {"smiles": "O=C(CCNC(=O)c1nc(-c2ccccc2)n(-c2ccc(Cl)cc2)n1)NO", "growth": "107% (inactive)"}, {"smiles": "CCc1c(CC(=O)O)c2cc(C)ccc2n1Cc1ccc(Cl)cc1", "growth": "95.3% (inactive) and 94.5% (inactive)"}, {"smiles": "CC(=O)OCC(OC(C)=O)C(OC(C)=O)C(OC(C)=O)C(OC(C)=O)C(/C=N/Nc1ccccc1)=N/Nc1ccccc1", "note": "(stereo not given)", "growth": "46.4% (inactive)"}, {"smiles": "CC[C@H](Nc1nc(C)nc(N)c1C#N)c1nc2cccc(NCc3ccc(C(=O)NO)cc3)c2c(=O)n1-c1ccccc1", "growth": "-37.1% (active)"}, {"smiles": "COC(=O)Nc1nc2ccc(Sc3ccccc3)cc2[nH]1", "growth": "-3.91% (active)"}, {"smiles": "COc1cccc(-c2nn(-c3ccccc3)cc2-c2ccnc(NCCNS(=O)(=O)c3cccc(F)c3)c2)c1", "growth": "15.8% (inactive)"}, {"smiles": "NNc1ncnc2c1ncn2C1OC(CO)C(O)C1O", "note": "(stereo not given)", "growth": "58.8% (inactive)"}, {"smiles": "CCCCCCCCOC(=O)c1ccc(O)c(OC)c1", "growth": "99.2% (inactive)"}, {"smiles": "C/C(=C\\CCc1ccoc1)CC/C=C(\\C)CCCC1COC(=O)C1", "note": "(stereo not given)", "growth": "97.4% (inactive)"}, {"smiles": "COc1ccc(-n2ncn(CCCCCCn3cnn(-c4ccc(OC)cc4)c3=O)c2=O)cc1", "growth": "84.8% (inactive)"}, {"smiles": "Cc1ccc(Sc2sc(-c3ccccc3)nc2[P+](c2ccccc2)(c2ccccc2)c2ccccc2)cc1", "growth": "-61.8% (active)"}, {"smiles": "NC(=NCCCOc1ccc(F)cc1)Nc1ccc(Cl)cc1", "growth": "12.5% (inactive)"}, {"smiles": "O=C1C2=C(C(=O)c3c(O)ccc(O)c31)N(c1cccnc1)Cc1ccccc1O2", "growth": "-6.39% (active)"}, {"smiles": "Cn1c(=O)c2[nH]c(CC(=O)O)nc2n(C)c1=O", "growth": "107% (inactive)"}, {"smiles": "COc1cc(C(=O)NN=C2c3ccccc3-c3ccccc32)cc(OC)c1OC", "growth": "-3.4% (active)"}, {"smiles": "Cc1ccc(S(=O)(=O)N2C/C(=C\\c3cc(F)cc(F)c3)C(=O)/C(=C/c3cc(F)cc(F)c3)C2)cc1", "growth": "-43.3% (active)"}, {"smiles": "CCN(CC)CCOc1ccc(/C(=C(\\C)Cc2ccc(OC)cc2)c2ccc(OC(=O)NCc3ccccc3)cc2)cc1", "growth": "43.3% (inactive)"}, {"smiles": "O=C1c2ccccc2C(=O)c2c1oc1oc3c(c(=O)c21)c(=O)n(-c1ccccc1)c1ccccc31", "growth": "-27.3% (active)"}, {"smiles": "CCOc1ccc2nc3cc(N)ccc3c(N)c2c1", "growth": "-84.6% (active) and -33.5% (active)"}, {"smiles": "C=CC(=O)N1CCC[C@H](n2c(=O)n(-c3ccc(Oc4ccccc4)cc3)c3c(N)ncnc32)C1", "growth": "0.223% (active)"}, {"smiles": "CCOc1ccc(N2C(N)=NC(N)=NC2(C)C)cc1", "growth": "-0.227% (active) and 56.3% (inactive)"}, {"smiles": "O=C(C(=O)N1CCCC1)c1cn(CCCn2cc(C(=O)C(=O)N3CCCC3)c3cc(Br)ccc32)c2ccc(Br)cc12", "growth": "70.4% (inactive)"}, {"smiles": "COC1=CC(c2ccc[nH]2)=N/C1=C\\c1[nH]c(C)c(C(=O)CCCCC(=O)Nc2ccccc2)c1C", "growth": "-10.7% (active)"}, {"smiles": "Cc1cc(-c2ccc3nc(N)sc3c2)nc2ccc3[nH]ncc3c12", "growth": "5.34% (active)"}, {"smiles": "CNC(=O)c1cc(Oc2ccc3c(c2)sc2nc(-c4ccc(Cl)cc4)cn23)ccn1", "growth": "77.3% (inactive)"}, {"smiles": "O=C(c1ccccc1)c1c(/C=C/c2ccccc2)c2ccccc2[nH]c1=O", "growth": "94.5% (inactive)"}, {"smiles": "O=C1OC(c2ccc(-c3ccccc3)cc2)=C/C1=C/c1c(Cl)cccc1Cl", "growth": "90.8% (inactive)"}, {"smiles": "N#C/C(=C\\c1ccccc1Cl)c1cc2ccccc2[nH]1", "growth": "58.1% (inactive)"}, {"smiles": "CN(C)CCNC(=O)c1cccn2c(=O)c3cc4ccccc4cc3nc12", "growth": "-43.6% (active)"}, {"smiles": "N#C/C(=C\\c1ccc(Cl)cc1Cl)C(=O)Nc1ncc(Cc2ccc(Cl)c(Cl)c2)s1", "growth": "88.6% (inactive)"}, {"smiles": "CC(=O)O[C@H]1C(=O)[C@@]2(C)C([C@H](OC(=O)c3ccccc3)[C@]3(O)C[C@H](OC(=O)[C@H](O)[C@@H](NC(=O)c4ccccc4)c4ccccc4)C(C)=C1C3(C)C)[C@]1(OC(C)=O)CO[C@@H]1C[C@@H]2O", "note": "(stereo not given in full)", "growth": "-11.7% (active)"}, {"smiles": "c1ccc(Nc2ccc(Nc3nc(-c4ccccc4)nc4ccccc34)cc2)cc1", "growth": "82.3% (inactive)"}, {"smiles": "O=C(Nc1cccc(Cl)c1)Nc1nc2ccc([N+](=O)[O-])cc2o1", "growth": "-4.51% (active)"}, {"smiles": "CC(C1=C(CN(C(=O)Cc2cn(-c3ccccc3)nc2-c2ccc(Cl)cc2)C(C)C)Cc2ccccc21)c1ccccn1", "note": "(stereo not given)", "growth": "43.8% (inactive)"}, {"smiles": "O=C(O)c1ccccc1Nc1cccc(S(F)(F)(F)(F)F)c1", "growth": "111% (inactive)"}, {"smiles": "COc1ccc(-c2cc(-c3ccccc3)nc(SCCCC(=O)NO)n2)cc1OC", "growth": "-2.2% (active)"}]}]}
